Source: the supplement of paper PMC8047044
Where a name gives a salt, the structure may show the parent alone.

Each compound was assayed on Neuro-2a (assay: neurite formation score, plate-normalized to DMSO control mean 5.04 (score (0-8 scale)); higher = more or longer neurites). Settings: 1 µM.
Protocol: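 Neuro-2a mouse neuroblastoma cells in PLL-coated 96-well plates were pre-treated for 1 h in DMEM(+) with each kinase inhibitor at 1 µM, then switched to serum-free DMEM(-) with inhibitor to induce neurite outgrowth and fixed about 2-3 h later. Three blinded observers scored neurite formation from 0 (no neurites) to 8 (long neurites on almost all cells).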

Row | SMILES | neurite formation score
1 | COc1ccc2c(OCc3nnc4ccc(-c5ccccc5)nn34)ccnc2c1 | 4.54
2 | CCNc1nc(Nc2cc(F)c(C(=O)N3CCOCC3)cc2OC)ncc1C(F)(F)F | 3.21
3 | Cc1nc(-c2cn3c(n2)-c2ccc(-c4cnn(C(C)(C)C(N)=O)c4)cc2OCC3)n(C(C)C)n1 | 5.29
4 | CNc1nc(Nc2ccc(C(=O)N3CCOCC3)cc2OC)ncc1Cl | 4.96
5 | CN1CCN(c2nc(C3=C(c4c[nH]c5ccccc45)C(=O)NC3=O)c3ccccc3n2)CC1 [Sotrastaurin (AEB071)] | 5.96
6 | CN(C)C(=O)c1cc2cnc(Nc3ccc(N4CCNCC4)cn3)nc2n1C1CCCC1 | 4.96
7 | Cc1ccc(C(=O)Nc2cccc(C(F)(F)F)c2)cc1Nc1nc(-c2cccnc2)nc2c1cnn2C | 3.96
8 | Cc1cc(Nc2cc(N3CCN(C)CC3)nc(Sc3ccc(NC(=O)C4CC4)cc3)n2)n[nH]1 [VX-680 (MK-0457,Tozasertib)] | 5.02
9 | COc1cc(Nc2ncc(F)c(Nc3ccc4c(n3)NC(=O)C(C)(C)O4)n2)cc(OC)c1OC [R406 (free base)] | 3.9
10 | O=c1cc(N2CCOCC2)oc2c1ccc1ccccc12 | 4.8
11 | O=C1NCCSc2c1sc1ccc(O)cc21 | 3.69
12 | O=C1C(c2c(O)[nH]c3ccccc23)=Nc2ccccc21 [Indirubin] | 4.88
13 | CSc1cccc(Nc2ncc3cc(-c4c(Cl)cccc4Cl)c(=O)n(C)c3n2)c1 | 0.626
14 | COc1ccc(-c2cnc3c(-c4cccc5ncccc45)cnn3c2)cc1 | 3.88
15 | O=C(O)[C@]1(Cc2cccc(Nc3nccs3)n2)CC[C@@H](Oc2cccc(Cl)c2F)CC1 | 3.69
16 | COc1ncc(-c2ccc3nccc(-c4ccnnc4)c3c2)cc1NS(=O)(=O)c1ccc(F)cc1F | 2.63
17 | CN(C)Cc1cccc(N=C(c2ccccc2)c2c(O)[nH]c3cc(C(=O)N(C)C)ccc23)c1 | 4.9
18 | CC(=O)Nc1nc(C)c(-c2ccc(Cl)c(S(=O)(=O)NCCO)c2)s1 | 4.57
19 | O=C(NCc1ccccc1)c1csc(Nc2ccncn2)n1 [Thiazovivin] | 4.57
20 | Cn1c(=O)c(F)c(Nc2ccc(I)cc2F)c2c(=O)n(C[C@@H](O)CO)cnc21 | 4.88

Row | SMILES | neurite formation score
21 | COc1cc2c(Nc3ccc(NC(=O)c4ccccc4)cc3)ncnc2cc1OCCCN1CCOCC1 | 3.69
22 | Cc1ccc(C(=O)Nc2ccc(CN3CCN(C)CC3)c(C(F)(F)F)c2)cc1C#Cc1cnc2[nH]ncc2c1 | 0.626
23 | Clc1ccc(Nc2nnc(Cc3ccncc3)c3ccccc23)cc1 [Vatalanib (PTK787) 2HCl] | 3.91
24 | Cn1cc(-c2ccc3nnc(C(F)(F)c4ccc5ncccc5c4)n3n2)cn1 | 4.02
25 | C1=N/C2=N/c3ccc(OCCN4CCCC4)c(c3)COC/C=C/COCc3cccc(c3)C(=C1)N2 [Pacritinib] | 2.29
26 | Cc1cc(C)c(/C=C2\C(=O)Nc3ccccc32)[nH]1 | 5.02
27 | O=c1sn(-c2cccc3ccccc23)c(=O)n1Cc1ccccc1 [Tideglusib] | 4.21
28 | CNC(=O)c1cc(Oc2ccc3nc(N[C@@H]4CCCC[C@H]4O)sc3c2)ccn1 | 3.21
29 | Cc1ncc(-c2ccnc(Nc3ccc(S(C)(=O)=O)cc3)n2)n1C(C)C | 4.24
30 | O=c1cc(CN2CCOCC2)occ1OCCCCCSc1ccnc2cc(C(F)(F)F)ccc12 | 4.21
31 | O=C(COc1ccc(Cl)cc1)NC1CCC(NC(=O)COc2ccc(Cl)cc2)CC1 (stereo not drawn) [ISRIB (trans-isomer)] | 4.54
32 | Cc1ccc(-n2nc(C(C)(C)C)cc2NC(=O)Nc2ccc(OCCN3CCOCC3)c3ccccc23)cc1 [BIRB 796 (Doramapimod)] | 4.57
33 | C[C@@H](Oc1cc(-n2cnc3ccc(CN4CCN(C)CC4)cc32)sc1C(N)=O)c1ccccc1C(F)(F)F | 4.29
34 | O=C(Nc1ccccc1C(=O)NC1CCCCNC1=O)c1cc2ccccc2s1 (stereo not given) | 3.54
35 | C#Cc1cccc(Nc2ncnc3cc(OCCOC)c(OCCOC)cc23)c1 [Erlotinib Hydrochloride] | 4.57
36 | CN1CCN(c2ccc(Nc3cc(-c4cccc(-n5ccc6cc(C7CC7)cc(F)c6c5=O)c4CO)cn(C)c3=O)nc2)CC1 | 5.63
37 | Cc1cnc(Nc2ccc(N3CCN(C)CC3)cc2)nc1Nc1cccc(S(=O)(=O)NC(C)(C)C)c1 | 2.36
38 | CCc1cccc(CC)c1NC(=O)N1Cc2[nH]nc(NC(=O)c3ccc(N4CCN(C)CC4)cc3)c2C1 | 4.8
39 | Cc1ccc(NC(=O)c2cccc(N(C)C)c2)cc1NC(=O)c1ccc(O)cc1 | 5.63
40 | CN(C)Cc1cccc(N=C(c2ccccc2)c2c(O)[nH]c3cc(C(N)=O)ccc23)c1 | 4.24
